HT1080NT lethal: qHTS for induction of synthetic lethality in tumor cells producing 2HG: qHTS for the HT-1080-NT fibrosarcoma cell line; HT-1080-NT fibrosarcoma viability, CellTiter-Glo ATP luminescence, 48 h; Potency, µM (doses to about 46.1 µM), hits mostly cytotoxic; 1.6% of 360,000 active; AID 686970, 2013;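 note: NT is the 2HG producing partner of a matched IDH1 knockdown line; nearly all actives have a fitted effect of over 55% in size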
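Compounds were tested in concentration-response format on HT-1080-NT cells for 48 hours at 37 degrees C. Cell viability came from CellTiter-Glo luminescence; curves were classified by r2, response magnitude and activity.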
DT40 TDP1 no CPT: qHTS for Inhibitors of human tyrosyl-DNA phosphodiesterase 1 (TDP1): qHTS in cells in absence of CPT | Potency, µM (top dose mostly 46.2 µM), usual class: inhibitors | DT40 Tdp1-/- hTDP1 cells, no CPT, ATP luminescence, 48 h | 15% of 420,000 active; note: nearly all actives have a fitted effect of over 55% in size
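Stably hTDP1-transfected Tdp1-null chicken DT40 cells were treated with library compounds minus camptothecin and grown for at least 48 hr at 37 °C, after which cellular ATP was quantified by luminescence.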
TDP1 cell CPT: qHTS for Inhibitors of human tyrosyl-DNA phosphodiesterase 1 (TDP1): qHTS in cells in presence of CPT | 12% of 420,000 active | chicken DT40 Tdp1-/-;hTDP1 cells + 20 nM CPT, ATP luminescence, 48 h | Potency, µM (doses to about 46.2 µM), actives largely listed as inhibitors | AID 686979, 2013; note: nearly all actives have a fitted effect of over 55% in size
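Chicken DT40 Tdp1-/- cells complemented with human TDP1, 400 cells/well, exposed to compounds plus 20 nM camptothecin for at least 48 h at 37 C; viability read as ATP content by CellTiter-Glo luminescence.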
HT1080 IDH1KD tx: qHTS for induction of synthetic lethality in tumor cells producing 2HG: qHTS for the HT-1080-IDH1KD cell line. HT-1080 IDH1 knockdown viability, ATP luminescence, 48 h. Potency, µM (top dose mostly 46.1 µM), actives largely listed as cytotoxic. 2% of 360,000 active
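Using the IDH1-knockdown HT-1080 line run in the same batch and compound series as the NT line, viability after 48 h at 37 °C was determined by CellTiter-Glo luminescence and expressed as % activity.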
IL-1B inflam inh: qHTS for Inhibitors of Inflammasome Signaling: IL-1-beta AlphaLISA Primary Screen; THP-1 LPS/ATP IL-1B secretion, AlphaLISA, 16 h; hits give low values; activity change, % at 57.5 µM; 4.7% of 360,000 active; in the data active = activity change below about -50%; inconclusive = mostly about -30% to -49%
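Secreted IL-1B measured by AlphaLISA bead assay after 16 h compound exposure of THP-1 cells; compounds (final up to 57.5 uM) added 1 h before LPS (250 ng/mL) and ATP (1.25 mM) stimulation; lower signal means less secretion.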
Numbers stand for hits; . = inactive; ? = inconclusive; / = no result given; [ ] = dose if it differs, or a comment. An excerpt weighted towards active compounds, which were near 19% of everything screened. Unless noted, calls come from the whole dose curve; as a rule, active = well fitted curve in the direction sought with a large enough effect; inconclusive = small, poorly fitted or top-dose-only effect, or another doubt; inactive = no such curve, though single readings can be large; an effect the other way counts as inactive or inconclusive.

SMILES	HT1080NT lethal	DT40 TDP1 no CPT	TDP1 cell CPT	HT1080 IDH1KD tx	IL-1B inflam inh
Cc1cc(NC(=O)c2c(F)cccc2F)n(-c2nc3ccccc3[nH]2)n1	?	11.2µM	?	10µM	?
Cc1noc(NS(=O)(=O)c2ccc(N/C=C\C(=O)c3ccc4c(c3)OCO4)cc2)c1C	.	.	.	10µM	.
CCCCCCc1nc2ccccc2c(=O)n1NC(=O)c1c(O)c2c(n(CC(C)C)c1=O)CCCC2	.	3.3µM	4.6µM	.	.
O=C(O)CSc1nc2ccccc2n1Cc1ccccc1	.	.	.	.	.
Cc1cc(S(=O)(=O)Nc2cccnc2)c(C)s1	.	.	.	.	.
NCCCN(Cc1ccc(Cl)cc1)c1ccc(Br)cn1	?	7.94µM	10µM	11.2µM	/
CCCCCn1cnnc1SCC(=O)c1c(N)n(C2CC2)c(=O)[nH]c1=O	.	.	.	.	.
O=C(Cn1c(=O)n(Cc2ccccc2)c(=O)c2sc3ccccc3c21)Nc1ccc(F)cc1	/	14.6µM	14.6µM	/	/
CN(C)CCCN(C(=O)c1ccc(Cl)s1)c1nc2cc3c(cc2s1)OCO3	18µM	?	?	?	-98
CC(C)c1ccc(/C=C/C(=O)Nc2nc3ccc([N+](=O)[O-])cc3s2)cc1	.	.	.	.	.
O=C1c2ccccc2C(=O)N1C/C=C/c1ccccc1	.	.	.	.	.
CCOc1ccc(-n2c(SCc3nc(-c4ccc(C)cc4)no3)nnc2-c2ccncc2)cc1	?	?	?	10µM	.
Cc1sc(NC(=O)c2ccco2)nc1-c1ccc2c(c1)CC(C)N2C(=O)C1CC1 (centres undefined)	7.9µM	3.5µM	6.3µM	7.9µM	-73
CC(C)C(NC(=O)c1ccccc1)C(=O)OCC(=O)N1CCCC1 (centres undefined)	.	.	.	.	.
CCCN(CC(=O)Nc1ccccc1OC)C(=O)c1cccc(S(=O)(=O)Nc2ccc(OC)cc2)c1	.	?	?	.	.
COC(=O)C(CCSC)Nc1ncnc2onc(-c3ccc(F)cc3)c12 (centres undefined)	/	.	.	/	/
Fc1ccc(F)c(C2=NNC(=Nc3ccccc3F)SC2)c1	?	16µM	?	?	.
CCN(CC)C(=O)Cn1c(=O)n(CCCCCC(=O)NCc2ccc(C)cc2)c(=O)c2sccc21	/	.	.	/	/
CCN(CC)C(=O)CNC(=S)N(CCCN1CCOCC1)Cc1cccs1	.	.	.	.	.
CCOc1ccc(S(=O)(=O)NCCc2csc3nc(-c4cccc(C)c4)nn23)cc1	/	18.4µM	?	/	/
Cc1ccc2c(c1)C(=O)C1(O)CCN(c3ccccc3)C1=N2 (centres undefined)	/	6.3µM	8.9µM	/	/
CCOc1ccc(C(=O)NCC(=O)NCC(c2ccc(OC)cc2)N2CCCC2)cc1 (centres undefined)	.	.	.	.	.
CC(=O)Oc1ccc(/C=N/NS(=O)(=O)c2ccccc2)cc1	.	?	?	.	.
Cc1ccc(NC(=S)Nc2ccc(F)cc2)cc1C	.	?	?	.	-58
Cc1c(C(=O)OCC(=O)NC2CC2)oc2ccc(Br)cc12	.	.	.	.	.
SMILES	HT1080NT lethal	DT40 TDP1 no CPT	TDP1 cell CPT	HT1080 IDH1KD tx	IL-1B inflam inh
CCc1cccc(-n2c(=O)c3cccnc3n2CC(=O)Nc2ccc(OC)c(Cl)c2)c1	/	26µM	21µM	/	/
Cn1c(Oc2ccc(F)cc2)c(C=O)c2ccccc21	.	?	?	.	-92
CC(=O)c1ccc(NC(=O)Cn2c3ncccc3c(=O)n2-c2ccc(C)cc2)cc1	/	16µM	16µM	/	/
COc1cc(CC(=O)OCC(=O)NC2CCCCC2C)cc(OC)c1OC (centres undefined)	.	.	.	.	.
COc1ccc(C2C(C#N)=C(N)N(c3sc4c(c3C#N)CCCC4)C3=C2C(=O)CC(C)(C)C3)cc1 (centres undefined)	.	?	20.6µM	.	.
Cc1cc(/C=C2\C(=N)N3N=C(CC(=O)N4CCOCC4)SC3=NC2=O)c(C)n1Cc1ccccc1	.	.	.	.	.
COc1ccccc1C(C)NCC(=O)c1c(C)[nH]c2ccccc12 (centres undefined)	/	18µM	11µM	/	/
